# MRP-1 activ – activators of MRP-1; AID 799; viability increase, % at 10 µM; H69AR cells + doxorubicin, viability rescue, CellTiter-Glo; 140,000 tested, 0.61% active;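 active means viability gain under doxorubicin at or above a set limit, the compound median plus 3 SD, cut at about 4.7% in these data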;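 further: MRP-1 overexpressing cells given doxorubicin 25 µM after compound pretreatment; 18-22 h compound pretreatment then 72 h with doxorubicin before readout; 0% = doxorubicin-only wells and 100% = vehicle-treated cells without doxorubicin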
# GALR2 antag – antagonists of human galanin receptor 2 (GALR2) | O43603 | 140,000 tested, 0.39% active | GALR2-expressing cells, antagonist mode | inhibition, % at 4 µM; in the data active means inhibition above about 27%;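 further: cells stimulated with galanin 1-16 at roughly its EC80; 0% = agonist challenge control and 100% = basal control without agonist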
# S1P2 blocker – S1P2 (human) receptor antagonism; O95136; cell-based S1P2 antagonist assay, inhibition at 5 uM; inhibition, % at 5 µM; 97,000 tested, 0.21% active; in the data active means inhibition above about 45%;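 further: CRE beta-lactamase reporter cells expressing human S1P2 stimulated with S1P; 0% = agonist at EC80 alone and 100% = agonist plus reference antagonist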
# Target sequence (O95136 whole entry, looked up): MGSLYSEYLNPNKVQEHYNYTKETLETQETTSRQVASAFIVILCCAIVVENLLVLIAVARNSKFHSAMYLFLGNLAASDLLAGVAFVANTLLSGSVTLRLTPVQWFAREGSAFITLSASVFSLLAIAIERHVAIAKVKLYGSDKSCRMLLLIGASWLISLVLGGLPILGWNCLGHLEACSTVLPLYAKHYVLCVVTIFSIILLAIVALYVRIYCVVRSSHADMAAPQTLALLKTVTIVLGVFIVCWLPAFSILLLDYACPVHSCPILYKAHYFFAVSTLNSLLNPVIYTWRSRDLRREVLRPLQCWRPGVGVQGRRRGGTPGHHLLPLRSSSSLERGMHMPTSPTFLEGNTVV
# GALR2 ag – activates the human galanin receptor 2; GALR2-expressing cells, agonist activation read-out; activation, % (no concentration beside the values); 140,000 tested, 0.48% active; AID 803; in the data active means activation above about 5%, passing the limit was not always enough;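 further: 0% = vehicle buffer wells and 100% = reference agonist at full effect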
# S1P2 agonist – agonists of human S1P2 receptor; S1P2-expressing cell line, agonist reporter read-out; activation, % at 4.5 µM; 97,000 tested, 0.46% active; in the data active means activation above about 16%;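 further: 0% = vehicle low control and 100% = maximal reference agonist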
# MRP resist rev – compounds reversing MRP-mediated drug resistance. H69AR cells + 2 uM doxorubicin, CellTiter-Glo, 72 h. differential viability (reversal), % at 10 µM. 85,000 tested, 0.04% active. AID 602;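 active means viability drop by adding the cancer drug above about 55%, with treated viability meeting a 40% cutoff, limit read from the data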;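 further: viability without doxorubicin minus viability with 2 µM doxorubicin for each compound; larger differential means the compound sensitizes cells more to doxorubicin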
# * marks the source's active call; other numbers are inactive results; nt = no result shown. The list is not random: actives were taken first. Their share in the collection is about 1.8%.
SMILES,MRP-1 activ,GALR2 antag,S1P2 blocker,GALR2 ag,S1P2 agonist,MRP resist rev
COc1ccccc1OCCOc1ccc(/C=C2/C(=N)N3OC(C)=CC3=NC2=O)cc1OC,-3.1,0.2,-6.9,-2.5,-4.1,nt
CCOC(=O)C1=C(C)Nc2ncnn2C1c1cccnc1 (stereo not drawn),177.3*,2.2,2.9,-0.9,-7.4,-11.5
COC(=O)c1ccccc1NC(=O)c1cccs1,-1.3,-4.7,-28.9,-1.2,1.2,56.1*
CNC1=C(N(C(C)=O)c2ccc(Br)cc2)C(=O)c2ccccc2C1=O,-4.8,0.7,nt,-1.1,nt,nt
CN(C)c1nc(N)nc(CSc2n[nH]c(-c3ccccc3)n2)n1,-0.1,-1.2,-29.9,-1.8,30.6*,1.9
O=C(CC1C(=O)N(c2ccccc2)C(=S)N1c1ccccc1)c1ccc(Br)cc1 (stereo not drawn),4.7*,0.1,nt,0.3,nt,nt
COc1ccc(OC)c2sc(NC(=O)c3ccc(Cl)s3)nc12,1.2,-15.7,4.9,-1.5,-11.0,nt
Nc1ccc(C(=O)OCC(=O)N2CCc3ccccc3C2)cc1[N+](=O)[O-],-0.8,18.8,nt,-3.0,nt,nt
CN(C)C(=O)CN(C)S(=O)(=O)c1ccc(Cl)cc1,-0.1,-5.0,21.2,-0.6,-4.0,0.9
Cc1ccc(NC(=O)CSc2nnc(C)n2-c2ccccc2)cc1,6.8*,-8.5,-3.7,-0.3,-4.5,1.1
Brc1cnn(-c2nc(N3CCOCC3)nc(N3CCOCC3)n2)c1,nt,nt,nt,nt,nt,4.8
CC(C)(C)C1CCc2c(sc(NC(=O)c3cccs3)c2C(=O)N2CCCCC2)C1 (stereo not drawn),5.0*,-6.7,2.6,-0.5,-1.8,-18.3
Cc1ccc(C)c(NC(=O)C2C3CCCC2C3c2ccccc2)c1 (stereo not drawn),0.1,0.7,7.2,-0.4,-4.2,nt
Cc1ccc(NC(=O)CSc2nnc(-c3cccs3)n2Cc2ccco2)cc1,6.1*,0.9,5.6,-1.4,-5.1,12.8
CCC(Oc1ccccc1)C(=O)Nc1nnc(C(F)(F)F)s1 (stereo not drawn),10.1*,7.5,-7.3,-0.9,-2.4,8.6
O=C(CSc1nc2c([nH]c3ccccc32)c(=O)n1-c1ccccc1)N1CCOCC1,-2.9,2.4,nt,-1.6,nt,-12.6
COc1cccc(-c2csc(NC(=O)Oc3ccccc3)n2)c1,7.5*,-7.5,-11.5,-0.1,-5.9,nt
CC(C)n1c(SCC(=O)Nc2nc3ccccc3s2)nc2c1c(=O)n(C)c(=O)n2C,-4.2,-5.8,-38.3,-1.8,18.8*,-16.8
CCC(C)n1c(NC(=O)c2ccccc2)c(C#N)c2nc3ccccc3nc21 (stereo not drawn),nt,1.6,-76.8,33.8*,55.9*,-7.2
COc1ccccc1N=c1oc2cc(O)ccc2cc1C(N)=O,-1.8,-46.0,-34.3,20.3*,44.5*,nt
CCN1C(=O)C(C)S/C1=N\S(=O)(=O)c1ccc(Cl)s1 (stereo not drawn),-3.0,12.5,15.0,0.2,-12.2,7.1
CC(C)(C)c1ccc(C(=O)N2CCC(C(=O)NCc3ccco3)CC2)cc1,-3.9,2.8,1.4,-1.9,-2.8,4.6
Cn1nccc1CNC(=O)c1c(Cl)cnn1C,-0.3,-5.8,nt,-0.5,nt,nt
CCOC(=O)CCCCC(=O)c1[nH]c(=O)[nH]c1CSc1nc(-c2ccccc2)c(C#N)c(=O)[nH]1,6.4*,4.5,7.0,0.6,-5.8,3.1
CC(C)Oc1ccc(C(CC(=O)O)NC(=O)CSc2ncn[nH]2)cc1 (stereo not drawn),0.0,1.9,-12.8,-2.3,-2.2,6.2
SMILES,MRP-1 activ,GALR2 antag,S1P2 blocker,GALR2 ag,S1P2 agonist,MRP resist rev
O=C(COC(=O)c1c(Cl)cccc1Cl)Nc1cc(Cl)ccc1Oc1ccccc1,6.6*,-10.6,nt,-0.8,nt,nt
COc1ccc(NC(=O)C2CCCO2)cc1OC (stereo not drawn),0.1,7.0,3.5,-3.0,-3.8,1.0
COc1ccc(/C=N/N2C(=O)c3ccccc3C2=O)cc1,0.3,-5.3,nt,-0.3,nt,nt
CCc1ccc(/C=c2\s/c(=C\C(=O)C(C)(C)C)[nH]c2=O)cc1,-3.6,-8.0,-39.8,0.5,0.3,-26.5
COC(=O)c1ccc(COc2cc(O)c3c(c2)OC(C)(C)CC3=O)cc1,6.1*,3.9,-14.8,-1.4,-7.8,5.9
O=C(NCC1(c2ccccc2)CCCC1)C(=O)N1CCOCC1,0.4,12.0,-13.7,-1.3,75.0*,11.2
Cc1nn(Cc2ccccc2)c(C)c1NC(=O)c1noc2c1CCc1ccccc1-2,6.5*,4.3,20.4,-1.5,-3.8,18.4
COc1ccccc1C1C(C(=O)c2sc(C)nc2C)=C(O)C(=O)N1CCN1CCOCC1 (stereo not drawn),7.6*,7.3,nt,-0.8,nt,nt
C/C=C(/C)C(=O)O[C@@H]1[C@H](OC(C)=O)c2c(ccc3ccc(=O)oc23)OC1(C)C,-0.2,0.9,nt,1.9,nt,nt
Cc1ccccc1NC(=O)COc1nsnc1N1CCOCC1,0.4,-11.4,-2.7,-0.8,-3.2,-4.2
CC(C)CN(CC(C)C)c1nc(N)c(C#N)c(CC#N)c1C#N,-2.9,-3.1,-28.3,6.3*,-2.6,nt
N/C(Cc1ccc([N+](=O)[O-])cc1)=N\OC(=O)c1ccc(Br)o1,-1.3,6.0,nt,-1.4,nt,nt
CC(C)(C)CNc1cc(N2CCCC2)ccc1[N+](=O)[O-],4.8*,-3.0,-7.4,-1.9,-1.7,nt
O=C(O)COc1ccc(/C=N/n2cnc3scc(-c4cccs4)c3c2=O)cc1,-1.6,-4.0,nt,-1.4,nt,nt
Cc1nc2ccc(NC(=O)c3ccc(Cl)c(S(=O)(=O)N(C)c4ccccc4)c3)cc2s1,-1.2,0.8,nt,-2.2,nt,nt
CN(CC(=O)NCCC1=CCCCC1)S(=O)(=O)c1ccc2c(c1)c(=O)n(C)c(=O)n2C,-2.2,-3.6,-24.5,-3.1,-5.2,-3.7
Cc1ccc(Cl)cc1N1CCN(C(=O)Cc2ccc(-n3c(=O)[nH]c4ccsc4c3=O)cc2)CC1,9.7*,14.3,nt,0.1,nt,nt
CC(C)(C)NC(=O)CSC(=Nc1ccc(F)cc1)NC#N,-3.6,-0.7,-3.6,-1.8,23.5*,-13.7
CCOC(=O)c1cnn(-c2ccccn2)c1N,7.5*,-9.8,5.5,-0.8,-6.5,0.1
N#CC1=C2C=Cc3ccccc3N2CCCC1=O,7.3*,10.8,nt,-3.1,nt,1.3
CCOC(=O)c1nn(-c2ccccc2)c(C#N)c1NC(=O)c1nn(CC)cc1Br,-1.1,0.9,-22.1,-2.0,23.5*,-5.5
O=C(CC(NC(=O)C(F)(F)F)c1ccccc1)Nc1nnc(CCc2ccccc2)s1 (stereo not drawn),9.3*,7.9,nt,1.3,nt,nt
COc1ccc(C(=O)Nc2ccc(S(=O)(=O)Nc3nccnc3OC)cc2)cc1,6.2*,15.3,2.9,-1.3,0.8,nt
Cc1nc(SCC(=O)Nc2ccc(F)cc2)c2oc3ccccc3c2n1,-1.5,12.9,-17.6,-2.5,-3.6,-5.8
CCC(Sc1nc(-c2ccccc2)c(C#N)c(=O)[nH]1)C(=O)Nc1nnc(C)s1 (stereo not drawn),6.4*,4.3,8.5,-1.4,-3.1,nt
COCCNC(=O)C(C)Oc1ccc(Cl)cc1Cl (stereo not drawn),-2.2,9.2,3.6,-0.4,-5.6,nt
C=CCOc1ccc(CNc2ccc(NC(=O)CC(C)C)cc2)cc1OC,17.7*,5.0,nt,-0.1,nt,nt
CCSc1nc(-c2ccccc2)nc(C(Cl)Cl)n1,1.6,-4.4,nt,7.6*,nt,nt

# Screening results deposited in PubChem by several laboratories.
